Test results as given in ChEMBL document CHEMBL3988442, “University of Dundee, Small-Polar-MMV Screening Library” (2021).

Molecular target: Sialic acid-binding Ig-like lectin 9 (Homo sapiens) (UniProt Q9Y336)
Test: Hs-Siglec9 ALPHAscreen SOP 20170721
Parameters: scale not given: direction of the effect not stated beside the values
Conditions: 10 µM

Sialic acid-binding Ig-like lectin 9 (Homo sapiens), sequence (Q9Y336 whole entry): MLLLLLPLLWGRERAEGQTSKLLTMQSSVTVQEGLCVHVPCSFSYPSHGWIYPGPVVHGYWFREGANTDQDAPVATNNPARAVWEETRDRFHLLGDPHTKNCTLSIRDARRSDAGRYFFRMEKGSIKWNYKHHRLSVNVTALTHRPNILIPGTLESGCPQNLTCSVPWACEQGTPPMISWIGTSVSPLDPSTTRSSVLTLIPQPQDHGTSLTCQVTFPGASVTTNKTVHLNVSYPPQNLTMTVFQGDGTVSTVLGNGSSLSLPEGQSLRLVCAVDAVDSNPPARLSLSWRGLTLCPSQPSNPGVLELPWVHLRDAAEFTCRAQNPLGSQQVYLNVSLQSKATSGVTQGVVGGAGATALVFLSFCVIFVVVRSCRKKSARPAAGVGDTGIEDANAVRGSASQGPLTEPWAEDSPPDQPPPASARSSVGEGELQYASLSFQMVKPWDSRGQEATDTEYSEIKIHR

Going from CCC1CN(c2nnc(C)c(C)c2C#N)CCO1 (stereo not given) to CCc1n[nH]c(C2CN(Cc3nccn3CC)CCO2)n1 (stereo not given), the Percent Effect falls from -4.88% to -14.5%.

First: COC(=O)c1ccccc1NC(=O)c1nc2ccccc2n(C)c1=O
Second: CC(=O)c1cn(CCC(=O)N[C@H](C(=O)O)C(C)C)c2ccccc12
The Percent Effect of the first is lower: -0.871% for the first, -0.198% for the second.

Compared with CCn1cnnc1C1CCN(C(=O)c2ccc(C(=O)OC)s2)CC1, CCS(=O)(=O)c1ccc(N2CCC(NC(C)=O)CC2)cc1 is lower in Percent Effect: 9.21% for the first, -0.234% for the second.

Compared with COc1ccc(NC(=O)CNc2cccc3c2CCCC3)c(OC)c1, CCOc1cccc(NS(=O)(=O)c2cc(C)c(C(=O)O)s2)c1 is higher in Percent Effect: 0.268% for the first, 45.6% for the second.

Compared with Cc1ccc(N2CCCC(NCc3cccc4c3OCCO4)C2)nn1 (stereo not given), OCC1CCCN1c1cc(NCc2ccc(Cl)s2)ncn1 (stereo not given) is lower in Percent Effect: 0.447% for the first, -2.18% for the second.

Going from Cc1nc(CN2C(=O)C[C@@H]3[C@@H]2CCN3C(=O)C2CCOCC2)cs1 to CCS(=O)(=O)c1ccc(N2CCC(NC(=O)c3cnn(C)c3)CC2)cc1, the Percent Effect rises from 3.96% to 34.3%.

Going from Cc1cnn(CC2CCCCN2CCC(=O)Nc2cc(C)on2)c1 (stereo not given) to Cc1nc[nH]c1-c1nc2cc(S(=O)(=O)N3CCCC3)ccc2n1C, the Percent Effect rises from 0.417% to 8.67%.

Compared with COCC(=O)N1CCC2(CC1)COCCN2CCN(C)C, CS(=O)(=O)NC1CCN(C(=O)NCCNc2ccccn2)CC1 is lower in Percent Effect: 4.73% for the first, -1.36% for the second.

Going from CCCNC(=O)c1sc(Nc2ccc(Cl)cn2)nc1C to CCN(CCn1cccn1)Cc1nc(-c2ccccc2F)oc1C, the Percent Effect falls from -4.2% to -5.94%.

Compared with CC(C)c1ncc2c(n1)CN(Cc1nc(Cc3ccccc3)no1)CC2, COc1cc(CCC(=O)NC2CC2)ccc1OCC(F)(F)F is lower in Percent Effect: 3.74% for the first, -6.41% for the second.
